Screening results as filed in PubChem.
The list is not random: actives were taken first. Their share in the collection is about 10%.
bCat KO growth: primary screen for growth suppressors in beta-catenin knockout HCT116 cells (colon tumor, human) | viability, % at 10 µM | HCT116 beta-catenin knockout viability, CellTiter-Glo, 60 h; hits give low values | 140,000 tested, 1.5% active;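 active = viability at or under a set limit, the compound median less 4 SD, cut at about 6% in these data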
p97 inhibitor: inhibitors of human p97 ATPase, primary screen, biochemical | inhibition, % at 8 µM | 220,000 tested, 0.42% active | AID 1481, 2009 | recombinant p97 ATPase, Kinase-Glo ATP luminescence, 3 h; in the data active = inhibition above about 15%
Target sequence (P55072 whole entry, looked up): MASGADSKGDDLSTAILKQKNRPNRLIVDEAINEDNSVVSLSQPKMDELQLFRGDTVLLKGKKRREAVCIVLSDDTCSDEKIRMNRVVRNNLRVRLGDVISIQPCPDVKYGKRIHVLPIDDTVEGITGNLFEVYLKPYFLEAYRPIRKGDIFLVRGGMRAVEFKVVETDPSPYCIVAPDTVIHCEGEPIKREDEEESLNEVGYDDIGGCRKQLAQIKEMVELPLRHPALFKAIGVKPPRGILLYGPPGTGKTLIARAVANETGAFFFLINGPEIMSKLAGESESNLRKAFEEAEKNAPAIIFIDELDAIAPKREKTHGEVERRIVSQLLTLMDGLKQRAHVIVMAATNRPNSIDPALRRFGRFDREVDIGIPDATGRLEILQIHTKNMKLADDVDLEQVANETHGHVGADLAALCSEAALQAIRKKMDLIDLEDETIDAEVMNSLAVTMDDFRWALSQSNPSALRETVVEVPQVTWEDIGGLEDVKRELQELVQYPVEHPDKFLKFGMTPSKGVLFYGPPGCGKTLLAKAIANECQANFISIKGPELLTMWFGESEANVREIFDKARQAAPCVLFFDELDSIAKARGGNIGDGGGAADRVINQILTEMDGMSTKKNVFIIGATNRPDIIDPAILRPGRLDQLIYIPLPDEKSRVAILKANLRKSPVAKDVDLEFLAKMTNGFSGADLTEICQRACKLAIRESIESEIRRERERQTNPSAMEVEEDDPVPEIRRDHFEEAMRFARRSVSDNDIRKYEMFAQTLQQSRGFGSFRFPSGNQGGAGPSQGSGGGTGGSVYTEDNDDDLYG
PTEN del growth: growth suppression of PTEN-null HCT116, primary screen, cell-based, CellTiter-Glo; HCT116 PTEN-null viability, 60 h; hits give low values; viability, % at 10 µM; 140,000 tested, 1.2% active; AID 827, 2007;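 active = viability at or below a set limit, 4 SD under the median of all tested compounds, cut at about 3.7% in these data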;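 note: PTEN knockout HCT116 line with beta catenin targeted HCT116 as companion control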
ROMK primary: ROMK potassium channel modulators, primary screen, cell-based, thallium flux, MLSMR library; ATP-sensitive inward rectifier potassium channel 1 (Homo sapiens), P48048; Tet-inducible ROMK, thallium flux fluorescence; actives lie on both sides; B-score at 10 µM; 130,000 tested, 2% active;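 active = signal ratio slope over the read window, or its plate-corrected B-score, at least 3 SD from the plate mean, either direction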;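 note: B-score of the F/F0 ratio slope over 7 to 12 s after thallium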
L major viab: Leishmania major promastigote growth inhibition, primary screen. AID 1063, 2008. Leishmania major promastigotes, resazurin fluorescence viability. inhibition, % at 10 µM. 200,000 tested, 9% active; in the data active = inhibition above about 50%;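 note: promastigotes grown with compound for 44 hours at 28 °C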
Insulin prom inh: inhibitors of insulin promoter-driven GFP, primary screen, imaging, TRM-6 cells (human fetal islet line), eGFP reporter, cell count | 130,000 tested, 0.9% active | AID 1273, 2008 | reporter expression induced with tamoxifen | inhibition, % at 2 µM;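 active = inhibition above the mean plus 3 SD, with well images judged a real hit on visual review, cut at about 60% in these data, passing the limit was not always enough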
Large screens that a line does not name were inactive.

CCc1nc(C)cn1S(=O)(=O)c1cc(F)ccc1OC	none (no result: bCat KO growth, PTEN del growth, ROMK primary, Insulin prom inh)
COc1ccc(NC(=S)N(CCCN2CCCC(C)C2)Cc2cccs2)cc1 (stereo unspecified)	L major viab 95 (no result: bCat KO growth, PTEN del growth)
COc1ccc(CN2C(=O)NC3(CCCCCC3)C2=O)cc1F	none (no result: p97 inhibitor, ROMK primary, L major viab, Insulin prom inh)
CC(=O)c1ccc(OCC(O)CN2CCCC(C)C2)cc1 (stereo unspecified)	none (no result: ROMK primary, Insulin prom inh)
CCCCCCCC[n+]1c(C)n(-c2ccccc2)c2ccc(NC(C)=O)cc21	L major viab 99 (no result: bCat KO growth, PTEN del growth, Insulin prom inh)
Cc1ccc(S(=O)(=O)N(C)C)cc1-n1c(SCC(=O)Nc2ccccc2)nc2ccccc2c1=O	L major viab 89
CC1Cc2ccccc2N1C(=O)Cn1c(=O)oc2cc(S(=O)(=O)N3CCCCC3)ccc21 (stereo unspecified)	L major viab 100 (no result: ROMK primary, Insulin prom inh)
Cc1c(NC(=O)/C(C#N)=C/c2cccs2)c(=O)n(-c2ccccc2)n1C	L major viab 66.6 (no result: ROMK primary)
C#CCNC(=O)C1=C[C@@H](C2CC2)[C@H](CCCO)[C@@H](OCC)O1	none (no result: bCat KO growth, PTEN del growth, ROMK primary, Insulin prom inh)
CCC(Cc1ccccc1)NC(=O)C1CCN(S(=O)(=O)c2c(C)noc2C)CC1 (stereo unspecified)	L major viab 92 (no result: ROMK primary)
CO/N=C/c1cccn1-c1nccc(N(C)C)c1C#N	none (no result: bCat KO growth, PTEN del growth, Insulin prom inh)
COc1ccc(C2=C/C(=C\c3cccc(OC(C)=O)c3)C(=O)O2)cc1	L major viab 51 (no result: ROMK primary)
c1ccc2c(c1)oc1c(Nc3ccc(CN4CCOCC4)cc3)ncnc12	L major viab 89
Cn1nnnc1SCCNCc1ccccc1F	none (no result: ROMK primary)
CCN(CC)c1ccc(NC(=O)CN2CCN(c3ccc(F)cc3)CC2)cc1	L major viab 72 (no result: ROMK primary, Insulin prom inh)
O=C(NCCc1ccccc1)C1CCC(CNc2nc(=S)[nH]c3ccccc23)CC1 (stereo unspecified)	none (no result: bCat KO growth, PTEN del growth)
O=C(CNC(=O)c1ccccc1)NCc1ccc(Cl)cc1	none (no result: bCat KO growth, PTEN del growth)
COc1ccc(NC(=O)Nc2cc3oc4ccccc4c3cc2OC)cc1	none (no result: ROMK primary, Insulin prom inh)
O=C(NC1CCCCC1)C(c1ccc2ncccc2c1)N(Cc1ccc2c(c1)OCO2)C(=O)c1cccs1 (stereo unspecified)	L major viab 87.8 (no result: ROMK primary)
c1ccc(C2CCC3(CC2)Oc2ccccc2C2CC(c4cccnc4)=NN23)cc1 (stereo unspecified)	L major viab 89.4
CCCN(CCC)S(=O)(=O)c1ccc(NC(=O)Cc2cccs2)cc1	none
Cn1cnc([N+](=O)[O-])c1Sc1ncccc1N	none
CC(C)(C)NC(=S)NC(C)(C)C	none (no result: bCat KO growth, PTEN del growth, ROMK primary, L major viab, Insulin prom inh)
O=C1CC(/C=C/c2ccncc2)=Nc2ccccc2N1	L major viab 65.5 (no result: bCat KO growth, PTEN del growth, Insulin prom inh)
O=C(Oc1cccc(/C=N/Nc2nc(Nc3ccccc3)nc(N3CCOCC3)n2)c1)c1ccco1	L major viab 64.5
CCOC(=O)Cc1csc(SCc2nc3sc4c(c3c(=O)[nH]2)CCC4)n1	none
CNC(=S)N(CCc1cccc(C)c1)Cc1cc2cc(OC)c(OC)cc2[nH]c1=O	none (no result: ROMK primary)
COCCCNCCCCOc1c(Cl)cc(C)cc1Br	L major viab 100 (no result: ROMK primary)
O=C(/C=C/c1ccc(S(=O)(=O)NCc2ccco2)cc1)NCc1cccc(Cl)c1	L major viab 94
C=CCNCCCCOc1c(Cl)cc(C)cc1Br	L major viab 99 (no result: ROMK primary)
CCn1c2ccccc2c2cc(NC(=O)CSc3nnc(-c4ccccc4OC)n3N)ccc21	none (no result: Insulin prom inh)
COc1cccc2sc(NN)nc12	L major viab 60 (no result: bCat KO growth, PTEN del growth, Insulin prom inh)
Cc1ccc2nc(NC(=O)c3ccccn3)sc2c1	L major viab 98 (no result: bCat KO growth, PTEN del growth, Insulin prom inh)
C(#CCN1CCCC1)CC(c1ccccc1)c1ccccc1	L major viab 100 (no result: bCat KO growth, PTEN del growth, Insulin prom inh)
CCOC(=O)c1ccc2c(c1)n(CC)c(/C=C/N(C)c1ccccc1)[n+]2CC	L major viab 100
CN1CCN(CCCNC(=O)c2cc3c(-c4ccc(Cl)cc4)nn(C)c3s2)CC1	bCat KO growth 1.5, PTEN del growth 1.7, L major viab 100 (no result: ROMK primary, Insulin prom inh)
